In PubChem BioAssay (NCI) one finds growth data, which are given here for 34 compounds.

The panel holds about 83,000 compounds, 20% with a hit somewhere; the sample as a whole holds those more often.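 Values shown are percent growth following 48 h exposure of cells in 96-well plates to a single concentration of compound; below 10 was considered active.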 Values without a mark were called inactive. The source made the active and inactive calls.

The experiment has as its system A549/ATCC NSCLC. Briefly: NCI-60 one-dose screen, 48 h (100 = growth as untreated, 0 = no growth, -100 = all killed). The following applies: 10 µM.
For the compound `O=c1oc2ccc(-c3ccc(F)cc3F)cc2c(=O)n1-c1ccc(F)c(Cl)c1`, the growth was 8.87% (active). Next, `O=C(c1ccc(O)cc1)C1[C@H](c2ccccc2Br)[C@@H](c2ccccc2)NC12C(=O)Nc1ccc(Br)cc12` (some centres undefined): 34.4%. As to `O=C(Nc1cccc(-c2cn(-c3ccc4oc(=O)ccc4c3)nn2)c1)Nc1cc(C(F)(F)F)cc(C(F)(F)F)c1`, the growth is 21.8%.

Consider `O=C1N/C(=N\c2nccs2)S/C1=C\c1cccs1`, for which the growth was 26.8%. With `COc1ccc2[nH]c(O)c(N=NC(=O)COc3ccc(NC(=O)Nc4ccc(Cl)cc4)cc3)c2c1`, the growth is 29.4%. For `COc1ccc(OC)c(-c2cc(-c3c[nH]c4ccccc34)nc(N)c2C#N)c1`, the growth was 21.1%. Next, `N#Cc1ccc(-c2nn(-c3ccc(C(=O)O)cc3)cc2CNc2ccc(Oc3ccccc3)cc2)cc1`: 46.5%. In the case of `N#Cc1ccc(-c2nn(-c3ccc(C(=O)O)cc3)cc2CNc2cc(Cl)cc(C(F)(F)F)c2)cc1`, the growth is 29.7%. With `CO[C@@H]1CSS[C@H]1Cn1nc(-c2ccc(Oc3ccccc3)cc2)c2c(N)ncnc21`, the growth was 45.7%. Turning to `Cc1ccn2c(C(=O)c3ccc(Br)cc3)cc(-c3cc(-c4ccc(N(C)C)cc4)c(C#N)c(N)n3)c2c1`, the growth was 70.2%.

In the case of `O=c1c2ccccc2nc(COc2ccccc2)n1/N=C/c1ccc(F)cc1`, the growth was 86.2%. As for `Nc1nc(Nc2ccc(Cl)cc2)nn1Cc1cccc(Br)c1`, the growth is 45%. As for `CC(C)CCSc1nc(NC2CC2)c(C#N)c(-c2ccc(C(C)C)cc2)n1`, the growth was 106%. Consider `COc1cccc(-c2ccc(/C=N/NC(=O)c3[nH]c4ccc(Br)cc4c3-c3ccccc3)o2)c1`, for which the growth is 19.6%. Next, `COc1ccc2nc(Cl)c(-c3cc(-c4ccccc4)nc(=O)[nH]3)cc2c1`: 77.4%; `COc1cc2c(c(OC)c1OC)C(=O)CC(c1cccc(NC(=O)c3cccc(N)c3)c1)O2` (centres undefined): 85.3%; `COc1ccc(-c2nc(S(=O)(=O)c3ccccc3)c(S(C)(=O)=O)o2)cc1`: 88.7%. Regarding `CN1CCN(c2ccc(C(=O)/C=C/c3ccc(C#N)cc3)cc2)CC1`, the growth was 76.3%. On to `O=C(NO)c1ccc(Cn2ccc3c(NCc4ccccc4)ncnc32)cc1`, for which the growth is 28.1%. Next, `O=C(O)CCCCCCCCCCN1C(=O)/C(=C/c2cnc(-c3ccccc3)s2)SC1=S`: 46.1%. Consider `Cc1cc(=O)oc2cc(OCCCCOc3ccc(/C=C/C(=O)Nc4ccccc4[N+](=O)[O-])cc3)ccc12`, for which the growth is 106%. Next, `CCOC(=O)CNC(=O)CN(Cc1ccccc1)C(=O)[C@@]1(C)CCC[C@]2(C)[C@H]3CC4C(C(C)C)=C[C@]3(CC[C@H]21)[C@@H]1C(=O)CCC(=O)[C@H]41`: 65%; `Cc1ccc(-c2cc(-c3cc4ccccc4nc3Cl)[nH]c(=O)n2)cc1`: 35.5%; `COc1ccc2cc([C@H](C)C(=O)NCc3ccccc3)ccc2c1`: 59.7%.

Regarding `COc1cc(Cn2c(C(F)(F)F)cc3c(Cl)ncnc32)ccn1`, the growth was 92.6%.

As for `CN(C)c1cccc2c(S(=O)(=O)Nc3cccc(-c4csc(NC(=O)CCCCCN5CCN(c6cc7c(cc6F)C(=O)N(C6CCC(=O)NC6=O)C7=O)CC5)n4)c3)cccc12` (centres undefined), the growth is 90.3%. Turning to `COc1ccc(-c2nc(S(=O)(=O)c3ccc(C)cc3)c(S(=O)(=O)CC(=O)N(C)Cc3ccccc3)o2)cc1`, the growth was 84.9%. Take `COc1ccc(C=CC(=O)c2ccc(-n3c(C)nc4c(cnn4-c4ccccc4)c3=O)cc2)cc1`: the growth is 90.8%. Next, `O=S(=O)(Nc1ncccn1)c1ccc(-n2c(-c3ccc(Br)cc3)nc(-c3ccccc3)c2-c2ccccc2)cc1`: 34.9%; `COc1cc(/C=C/C(=O)c2ccc(NC(=O)CSc3nnc(-c4c[nH]c5ccccc45)n3-c3ccccc3)cc2)cc(OC)c1OC`: 106%; `CCCn1c(=O)c2[nH]c(-c3ccc(OCc4nc5ccccc5[nH]4)cc3)nc2n(CCC)c1=O`: 38.6%. Consider `Cc1ccc2nc(COc3ccc(C(=O)NNC(=S)NC(=O)c4ccccc4)cc3)[nH]c2c1`, for which the growth is 53.9%.

As to `COc1nccnc1NS(=O)(=O)c1ccc(NC2=C(Cl)C(=O)c3nc(C)ccc3C2=O)cc1`, the growth is 105%. In the case of `N#Cc1c(NC(=O)c2ccc(C(O)(C(F)(F)F)C(F)(F)F)cc2)sc2c1CCC(=O)C2`, the growth is 9.39% (active).
